In PubChem BioAssay (NCATS):
Several values for one entry are separate records, joined by “and”; a condition that tells them apart may be missing. Equal values may be shown once. Inconclusive results are not listed. The source holds several records for some structures; these can differ, active in one and inactive in another. Activity calls are given as the source filed them. Calls follow the shape of the dose curve; as a rule, active = well fitted inhibition curve with a large enough effect; inconclusive = small, poorly fitted or top-dose-only effect; inactive = no such curve, though single readings can be large or run the other way.

These compounds were tested against Cytochrome P450 2D6 (Homo sapiens) (UniProt P10635) (assay: qHTS Assay for Inhibitors and Substrates of Cytochrome P450 2D6 (AID 891; also: nearly all actives have a fitted effect of over 60% in size)). Conditions: recombinant CYP2D6, luciferin-ME EGE luminescence; series mostly up to 57.1 µM.
Protocol: NIH Molecular Libraries Screening Centers Network [MLSCN]
NIH Chemical Genomics Center [NCGC]
The P450 gene superfamily is involved in the metabolism and clearance of xenobiotics. This assay used human CYP2D6 to measure the demethylation of ethylene glycol ester of luciferin 6' methyl ether (Luciferin-ME EGE; […]) to luciferin. The luciferin is then measured by luminescence after the addition of a luciferase detection reagent. Luciferin-ME EGE concentration in the assay was equal to its Km for CYP2D6. Inhibitors and some substrates limit the production of luciferin, and decrease measured luminescence.
NCGC Assay Protocol Summary:
Two uL of enzyme and substrate mix (final concentrations: 5nM CYP2D6, 30uM Luciferin-ME EGE, 100mM KPO4) were dispensed into a white, solid bottom 1536-well microtiter plate. 23nL of compound was transferred by a pin tool. The plate was incubated at room temperature for 10 min. Two uL of an NADPH regeneration solution (Promega supplied reagent) was dispensed and the reaction was allowed to continue for 60 min at room temperature. Then the reaction was stopped by reconstituted luciferin detection buffer. After another 20 min of incubation the plate was read on the ViewLux (Perkin Elmer) at 60 sec exposure and 2x2 binning. This protocol was carried out with Promega-Glo reagents and further information can be found at http://www.promega.com/tbs/tb325/tb325.pdf. Data were normalized to the to AC100 inhibition (1.43 uM quinidine).
Keywords: P450, CYP2D6, Luciferase, MLSMR, MLSCN, NIH Roadmap, qHTS, NCGC
% is scaled to controls: 0 for no effect and ±100 for the full control effect; potency is read from the fitted curve at half-maximal effect.

Cytochrome P450 2D6 (Homo sapiens), sequence (P10635 whole entry, looked up): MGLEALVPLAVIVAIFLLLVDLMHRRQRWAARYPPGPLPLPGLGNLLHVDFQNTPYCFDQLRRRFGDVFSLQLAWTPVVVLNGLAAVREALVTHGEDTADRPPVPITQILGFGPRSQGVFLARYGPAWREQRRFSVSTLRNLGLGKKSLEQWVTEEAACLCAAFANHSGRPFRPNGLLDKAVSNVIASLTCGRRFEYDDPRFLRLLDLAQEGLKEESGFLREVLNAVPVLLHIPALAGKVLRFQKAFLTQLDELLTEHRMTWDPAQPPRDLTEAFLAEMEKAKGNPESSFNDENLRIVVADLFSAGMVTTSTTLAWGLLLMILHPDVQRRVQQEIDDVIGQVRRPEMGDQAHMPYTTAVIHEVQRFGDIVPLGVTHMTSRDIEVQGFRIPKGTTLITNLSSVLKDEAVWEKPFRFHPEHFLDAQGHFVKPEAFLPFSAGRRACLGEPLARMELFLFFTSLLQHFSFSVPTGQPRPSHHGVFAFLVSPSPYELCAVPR

Row | Structure (SMILES) | activity change, negative = inhibition | Potency
1 | C=CCC1(c2ccccc2)Oc2ccccc2-c2nc3cc(Cl)c(Cl)cc3nc21 (stereo not given) | 2.78% [at 11.4 µM] (inactive) and 6.33% [at 11.4 µM] (inactive) | 
2 | CCN(Cc1ccncc1)C(=O)[C@@H](CO)c1ccccc1 |  | inactive
3 | Cc1ccc(S(=O)(=O)/C=C\C#N)cc1 |  | 15.8 nM (active)
4 | COc1ccccc1N1CCN(C[C@@H](O)COc2cccc3ccccc23)CC1 |  | 794 nM (active) and 316 nM (active) and 126 nM (active)
5 | COc1cc(COc2cc(N)c(Cl)cc2C(=O)CCC2CCN(CCNS(C)(=O)=O)CC2)cc(OC)c1 |  | 794 nM (active)
6 | CCCCCCCC1=CC2=CC(=O)C(C)(O)C(=O)C2=CN1CCCC (stereo not given) |  | 3160 nM (active)
7 | c1csc(CNc2ncnc3ccc(-c4ccc5c(c4)OCO5)cc23)c1 |  | 398 nM (active)
8 | COC(=O)C12CC3(CCC4C5C(C(OCc6ccccc6)C41)C52)OCCO3 (stereo not given) | 0.322% [at 11.4 µM] (inactive) | 
9 | CCN(CC)CCOC(=O)C1(c2ccc([N+](=O)[O-])cc2)CCCC1 |  | 3.98 µM (active) and 5.01 µM (active)
10 | CO[C@]1(C2=NCCN2)COc2ccccc2O1 |  | 794 nM (active)
11 | CNCC[C@H](Oc1ccccc1OC)c1ccccc1 |  | 5.01 µM (active) and 1.26 µM (active)
12 | N[C@H](C(=O)O)[C@H](OCc1ccccc1)C(=O)O |  | 7940 nM (active)
13 | O=C(c1ccc(F)cc1)C1CCN(CCCCc2ccccc2)CC1 |  | 12.6 nM (active)
14 | CC[N+](CC)(CC)CCOc1ccc(/C=C\c2ccccc2)cc1 |  | 7940 nM (active)
15 | CCCCCCCC/C=C\CCCCCCCC(=O)N[C@@H](CO)Cc1ccc(O)cc1 |  | 126 nM (active)
16 | CC1(C)CO[C@H](CC(=O)O)CN1 |  | 6.3 nM (active)
17 | C=CCN1CCc2cc(O)c(O)cc2[C@H](c2ccccc2)C1 |  | 398 nM (active)
18 | C[C@@H](CCCCC(=O)Nc1ccc(C(F)(F)F)cc1)NCCc1cnc[nH]1 |  | 5010 nM (active)
19 | C[C@H](N=C(NC#N)Nc1ccncc1)C(C)(C)C |  | inactive
20 | CSc1nc(N)c2ncn([C@H]3O[C@H](COP(=O)(O)OP(=O)(O)OP(=O)(O)O)[C@@H](O)[C@@H]3O)c2n1 |  | inactive

Row | Structure (SMILES) | activity change, negative = inhibition | Potency
22 | COc1cc2nc(N3CCN(C(=O)[C@H]4CCCO4)CC3)nc(N)c2cc1OC |  | inactive
23 | NCCCCCCCCCCNS(=O)(=O)c1cccc2c(Cl)cccc12 |  | 1260 nM (active)
24 | CCCCOc1cc(C[C@@H]2CNC(=O)N2)ccc1OC |  | inactive
25 | COc1ccc2c(c1)c(CC(=O)N1CCOCC1)c(C)n2C(=O)c1ccc(Cl)cc1 |  | inactive
26 | CC[N+](C)(CC)CCC[n+]1c(-c2ccccc2)c2cc(N)ccc2c2ccc(N)cc21 |  | 6310 nM (active)
27 | O=C1CC2(CCCC2)CC(=O)N1CCNC[C@H]1COc2ccccc2O1 |  | 126 nM (active)
28 | O=Nc1c(-c2c(O)[nH]c3ccccc23)[nH]c2ccccc12 |  | 31600 nM (active)
29 | COCn1c2ccccc2c2nnc(C(=O)O)nc21 | 12.8% [at 11.4 µM] (inactive) | 
30 | CO[C@@]12C[C@@H](COC(=O)c3cncc(Br)c3)CN(C)[C@H]1Cc1cn(C)c3cccc2c13 |  | 39.8 nM (active) and 2.5 nM (active) and 20 nM (active)
31 | N#CCCN(CC#Cc1ccccc1)OCc1ccccc1 | -16.6% [at 11.4 µM] (inactive) | 
32 | N[C@H](Cc1ccc(Cl)cc1)C(=O)O |  | inactive
33 | COCCNC(=O)COc1ccc(OCCNC[C@@H](O)COc2ccccc2)cc1 |  | 5010 nM (active)
34 | CS(=O)(=O)Nc1ccc([N+](=O)[O-])cc1OC1CCCCC1 |  | 50.1 nM (active)
35 | CC1=C(\C=C/C(C)=C/C=C\C(C)=C\C(=O)O)C(C)(C)CCC1 |  | inactive and 2 µM (active)
36 | C[C@H](NC[C@H](O)CP(=O)(O)Cc1ccccc1)c1ccc(Cl)c(Cl)c1 |  | 50.1 nM (active)
37 | CC(C)NC[C@H](O)c1ccc2ccccc2c1 |  | 3160 nM (active)
38 | CC1=C(C)CC(c2ccccc2)C(C(=O)c2ccccc2O)C1 (stereo not given) | 6.86% [at 11.4 µM] (inactive) | 
39 | COC(=O)C(C(C)=O)C(=O)C(Cc1ccccc1)NC(=O)OCc1ccccc1 (stereo not given) | -1.19% [at 11.4 µM] (inactive) | 
40 | OCCNCCCOc1cccc(Cl)c1Cl |  | 158 nM (active)
